Screening results deposited in PubChem BioAssay by Pan Lab, Icahn School of Medicine at Mount Sinai.
ROC1-CUL1 inh: human ROC1-CUL1 E3 ligase inhibition; in vitro K48 di-Ub FRET, acceptor:donor ratio, 45 min; inhibition, % at 10 µM; 140,000 compounds, 0.6% hits; P62877+Q13616; in the data active = inhibition above about 25%
* marks the source's active call; other numbers are inactive results. This is one part of a sample in which hits are shown more often than they occur.

SMILES	ROC1-CUL1 inh
CCN=C1CC=C(Br)C=C(C(=O)/C=C/c2ccc(Br)cc2)C1=O	93.5*
COc1ccc(-n2cnc3c(C)nc(-n4nc(C)cc4C)nc32)cc1	3.9
CC(C)/C=C/C(=O)NCCN1Cc2ccccc2OC(c2ccccc2F)C1 (stereo not given)	7.4
O=C(NNC(=O)c1cc2cc(Br)ccc2oc1=O)c1ccc(O)cc1O	43.9*
O=c1cc(C2CCCN(C3CCN(c4ccc5c(c4)OCO5)CC3)C2)nc[nH]1 (stereo not given)	6.0
COc1ccc(C(=O)N2CCC(N3CCCC(C(=O)NC4CC4)C3)CC2)o1 (stereo not given)	-0.6
CC(=O)C(C1=NC(C)(C)Cc2ccccc21)c1ccccc1 (stereo not given)	5.3
Cc1cccc(OCC(=O)NCC(=O)N/N=C/c2ccc(-c3ccc(C(=O)O)cc3)o2)c1	10.9
Nc1cnc(Br)cc1Br	8.7
O=C(Nc1cc2nn(-c3ccccc3)nc2cc1Cl)c1ccc(Br)cc1	-5.7
C=CCN1C(=O)/C(=C\c2cccc(OCc3ccc(F)cc3)c2)C(=O)NC1=S	0.8
O=C(CCc1ccncc1)N1CCCC(CCc2c(F)cccc2F)C1 (stereo not given)	-2.2
CC(C)N(C)[C@@H]1c2ccccc2C2(CCN(S(=O)(=O)N(C)C)CC2)[C@H]1O	-4.5
CC(=O)N1CCN(S(=O)(=O)c2ccc(F)cc2)CC1	-2.7
Cc1ccc(NC(=O)CN2C(=O)S/C(=C\c3cccn3-c3cccc(C(=O)O)c3)C2=O)cc1C	48.1*
COC1=CCCSC1=Nc1ccccc1	29.9*
Cc1ccc(S(=O)(=O)N2CCN(CC(=O)N/N=C\c3cccc(O)c3)CC2)cc1	-1.2
C#CC(CC)(CC)NC(=O)Nc1cc(C)ccc1C	-11.9
Cc1cccc(OCC(=O)NNC(=O)CCCCC(=O)NNC(=O)COc2cccc(C)c2)c1	1.7
COC(=O)c1ccc(C(=O)OC)c(NC(=O)CCc2ccccc2)c1	-2.5
Cc1ccc(S(=O)(=O)Nc2ccccc2-c2ccccc2NS(=O)(=O)c2ccc(C)cc2)cc1	7.2
C=CCN1C(=O)/C(=C/c2c(OCc3ccccc3C#N)ccc3ccccc23)C(=O)NC1=S	13.6
CC(=O)C(C(C)=O)C1=CC(=O)C(=O)c2ccccc21	102.7*
CN(CCC(=O)/C=C/c1ccc(Cl)c(Cl)c1)CCc1ccc2c(c1)OCO2	82.6*
Cc1ccc2c(c1)-c1c(c(C(=O)N3CCN(c4cc(C)ccc4C)CC3)nn1C)CS2	44.2*
SMILES	ROC1-CUL1 inh
COC(=O)c1c(C)sc(-c2c(-c3ccc4c(c3)OCCO4)[nH]c3c2c(=O)[nH]c(=O)n3C)c1O	27.3*
COc1cccc(-c2cnnc(NCCSc3nccn3C)n2)c1	-10.3
Cc1ccc(/C=C2/C(=N)N3N=C(c4ccc(C)cc4)SC3=NC2=O)cc1	5.7
Cc1nc(C2CCCN(C(=O)c3cc(-c4cccn4C)n[nH]3)C2)cc(=O)[nH]1 (stereo not given)	-2.6
O=C1c2ccccc2C2=Nc3cccc4cccc(c34)N12	-6.7
Nc1nc2cc3nsnc3cc2s1	0.0
CN1CCC(N(C)C(=O)CCC2CCCN(C/C=C/c3ccco3)C2)CC1 (stereo not given)	13.3
CN1CC=C2C(C#N)C(=N)C(C#N)(C#N)[C@H](c3ccccc3F)[C@H]2C1 (stereo not given in full)	2.0
CCCCCCN1C(=O)NC(=O)/C(=C\c2ccc3c(c2)OCO3)C1=O	7.0
Nc1c(C(=O)Oc2ccccc2)sc2nc(-c3ccccc3)ccc12	-1.2
Cc1c(C)n2c3c(=O)n(C)c(=O)n(C)c3nc2n1-c1cccc(O)c1	1.3
CC(c1ccccc1)N1C(=O)c2ccc(C(=O)Nc3ccc(Br)cc3C(=O)O)cc2C1=O (stereo not given)	39.4*
Cc1noc(-c2nn(C)c(C)c2[N+](=O)[O-])c1[N+](=O)[O-]	2.3
O=C(c1ccc(Cl)c([N+](=O)[O-])c1)n1cnc2ccccc21	-5.7
COc1ccc(-c2ccc(/C=C(/C#N)S(=O)(=O)c3ccccc3)o2)cc1	28.8*
C/C(=N\NC(=O)c1ccc(OC2CCCC2)cc1)c1ccc(Cl)s1	-2.3
Cc1ccc(CCC(=O)N2CCC(Cn3cc(CO)nn3)CC2)cc1C	0.4
CC(C)(C)C1CCc2c(sc(NC(=O)c3ccco3)c2C(=O)O)C1 (stereo not given)	39.5*
Cn1c(=O)c2cc(C(=O)N/N=C\C3CC=CCC3)c(N)nc2n(C)c1=O (stereo not given)	4.3
Cc1cc(CO)c(C)n1-c1ccccc1	-3.0
Cc1cc(C(F)(F)F)nn1C(=O)C1(C)CC1(Br)Br (stereo not given)	5.4
COC(=O)C1C2(C)N=c3s/c(=C\c4cc(Cl)cc(Cl)c4O)c(=O)n3C3c4ccccc4OC312 (stereo not given)	41.3*
CCCN1C(=O)c2ccc(C(=O)Nc3ccc(Br)cc3C(=O)O)cc2C1=O	9.3
CN=C1CC=C(Br)C=C(C(=O)/C=C/c2ccc(Br)cc2)C1=O	35.6*
CN(C)c1cc(N/N=C/c2ccc(OCc3ccc(F)cc3)cc2)nc(N(C)C)n1	-5.1
SMILES	ROC1-CUL1 inh
CSc1ccc(CNc2ncn[nH]2)cc1	3.1
O=C(O)CCSc1ncnc2ccccc12	8.2
Cc1ccccc1NC(=O)CN1C(=O)S/C(=C/c2ccccc2)C1=O	-0.6
N#Cc1c(SCC(=O)c2ccc(F)cc2)nc2c(c1-c1cccnc1)CCC2	4.5
Cc1ccc(NC(=O)c2cnn3c(C(F)(F)F)cc(-c4ccc(F)cc4)nc23)cc1C	4.9
CCOc1cc(CNc2ccc(O)cc2)cc(Br)c1OCc1ccccc1	3.8
COc1cccc(C2c3[nH]c4ccccc4c3CCN2Cc2nccs2)c1 (stereo not given)	-2.4
CN(C)c1ccc(/C=C\c2ccccc2)cc1	3.8
CCOC(=O)N1CC=C2C(C#N)C(=N)C(C#N)(C#N)[C@H](c3cccc(F)c3)[C@H]2C1 (stereo not given in full)	6.4
O=c1nc(-c2ccccc2)cc(-c2ccccc2)n1-c1ccccc1	1.2
Cc1ccc(C(C)(C)C)c(OCC(=O)Nc2ccc(F)cc2)c1	-3.5
O=C(O)c1cccc(-c2ccc(/C=C3\SC(=S)N(c4cccc(F)c4)C3=O)o2)c1	94.0*
COC(=O)CN1C(=O)S/C(=C/c2cc(Br)c(Sc3ccc(Cl)cc3)o2)C1=O	4.4
Cc1ccc(N2C(=O)NC(=O)/C(=C\c3cc(Br)c(Sc4ccc(Cl)cc4)o3)C2=O)cc1	99.6*
COc1ccccc1NC(=O)c1cn(C)nc1Br	4.4
Cn1ncc(CN2CCC(c3cc(=O)[nH]cn3)CC2)c1-c1ccccc1	3.2
COc1ccccc1CCN1CCCC(CN(C)C(=O)c2ccc[n+]([O-])c2)C1 (stereo not given)	5.4
COC(=O)c1cccc(-c2ccc(/C=C3/C(=O)NN(c4cccc(Cl)c4)C3=O)o2)c1	11.1
O=C(N/N=C/c1ccc(-c2cccc(C(=O)O)c2)o1)Nc1ccc(Cl)cc1	0.6
COc1ccccc1/C=c1\sc2n(c1=O)C(=N)C(C#N)C(c1ccccc1OC)C=2C#N (stereo not given)	7.6
CC(=O)Nc1ccc(N2CC(C(=O)N3CCCCC3C)CC2=O)cc1 (stereo not given)	-9.3
CCC(=O)Nc1nc2ccccc2[nH]1	-4.0
CCOc1ccc(/C=C/C(=O)C2=CC(Br)=CCC(=NC)C2=O)cc1	8.2
COc1cccc(CCC2CCCN(C(=O)C(C)(C)C)C2)c1 (stereo not given)	1.5
COC(=O)c1cc(NC(=O)Cc2cccs2)ccc1O	-5.9
O=c1c2cc(-c3ccccc3)sc2ncn1/N=C/c1ccc(OC(F)F)cc1	6.0
CC(C)(C)c1ccc(CN2CCN(c3ccnc4cc(Cl)ccc34)CC2)cc1	1.2
CCOc1ccc2nc(N3C(=O)C(=O)C(C(=O)c4cc5ccccc5o4)C3c3cccc(Oc4ccccc4)c3)sc2c1 (stereo not given)	-2.3
CCc1ccc(S(=O)(=O)NCC(=O)O)cc1	6.7
